Data from PubChem BioAssay AID652126 (The Scripps Research Institute Molecular Screening Center, 2013).
Among all 370,000 compounds or so, about 3,700 (1%) were called active. Only a selection was taken, and actives are over-represented in it overall. Values without a mark were called inactive.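 The calls were made as follows: active = activation above the mean over all tested compounds plus 3 SD (cut at about 0.9% in these data); inactive = the rest.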

tested on: Nuclear hormone receptor DAF-12 (Strongyloides stercoralis); test: S. stercoralis DAF-12 nuclear receptor activators, primary screen, cell-based, luminescence, HEK293, GRIP1 co-expression, lit1-tk-luc (AID 652126); conditions: HEK293 ssDAF-12/GRIP1 lit1-tk-luc reporter, at 6.8 µM, stronger effect = higher value, % of 3 µM dafachronic acid response;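 also: 0% = DMSO-only wells and 100% = 3 µM delta7-dafachronic acid wells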

In order of falling activation:
1. COC(=O)[C@]1(C#N)CC(=O)N(CC2CCCCC2)[C@@H]1c1ccccc1  0.53%
2. O=C(Nc1ccc(F)cc1)c1cc2c(s1)CCCC2  0.25%
3. CCOc1ncccc1C(=O)Nc1ccc(S(=O)(=O)Nc2nc(C)cc(C)n2)cc1  -0.22%
4. COCCCNc1nc2ccccc2nc1NS(=O)(=O)c1ccc(F)cc1  -0.23%
5. CC(=O)Nc1ccc(S(=O)(=O)Nc2nccc(/C=C/c3ccccc3F)n2)cc1  -0.24%
6. CC(C)CNS(=O)(=O)CC1NCCc2ccccc21 (configuration not stated)  -0.28%
7. COc1ccc(CNC(=O)COc2ccccc2C(=O)c2cnn(-c3ccccc3)c2)cc1OC  -0.31%
8. Cc1cccc(-n2nc3c(c2NC(=O)c2cc4ccccc4o2)CS(=O)(=O)C3)c1  -0.31%
9. CC(C)Oc1ccc(C(=O)NCC(=O)Nc2ccc3c(c2)CCC3)cc1  -0.37%
10. O=S(=O)(c1ccc2c(c1)OCCCO2)N1CCN(S(=O)(=O)c2c(F)cccc2F)CC1  -0.38%
11. CNC(=O)COc1ccc(S(=O)(=O)Nc2ccccc2)cc1  -0.41%
12. Cc1ccc(S(=O)(=O)C(C#N)c2nc3ccccc3nc2N2CCCC2)cc1C (configuration not stated)  -0.41%
13. Cc1c(NC(=O)CN(C)CC(=O)Nc2ccc(F)c(F)c2F)c(=O)n(-c2ccccc2)n1C  -0.43%
14. CCCCCNC(=O)C(c1ccc(OC)cc1)n1c(=O)c(-c2ccccc2)nc2ccccc21 (configuration not stated)  -0.6%
15. CC(=O)N1CCc2cc(S(=O)(=O)NCCC(=O)N3CCCC3)ccc21  -0.66%
16. O=C(Nc1ccccc1)N1CCN(Cc2nc3ccccc3c(=O)[nH]2)CC1  -0.67%
17. N#Cc1ccccc1OC[C@@H](O)CN1CCC(C(O)(c2ccccc2)c2ccccc2)CC1  -0.74%
18. Cc1ccc(S(=O)(=O)/N=C2\C=C(NS(=O)(=O)c3ccc(C)cc3)C(=O)c3ccccc32)cc1  -0.8%
19. O=C(CSc1nnc(-c2c[nH]c3ccccc23)o1)c1ccccc1  -0.81%
20. COc1ccc(C(C(=O)NCc2ccccc2)n2c(=O)c(-c3ccccc3)nc3ccccc32)cc1 (configuration not stated)  -0.84%
21. Cc1cc(C(=O)NN=C/C=C/c2ccco2)n[nH]1  -0.85%
22. CCCn1cc(SCC(N)=O)c2ccccc21  -0.92%
23. COC(=O)[C@]12C[C@H](CC(=O)N3CCOCC3)C(=O)N(Cc3ccc(Cl)cc3Cl)C1=C[C@H](COCc1ccccc1)O[C@@H]2C  -0.98%
24. Cc1[nH]nc(-c2ccc(OCc3cnn(-c4ccccc4)c3)cc2O)c1Oc1ccc(Cl)cc1  -0.99%
25. O=C(NCc1cccs1)C1CCN(S(=O)(=O)c2ccccc2[N+](=O)[O-])CC1  -1.16%
26. CCN(C(=O)[C@@H](C1CC1)[C@@H](O)c1ccc2ccccc2c1)c1ccccc1  -1.3%
27. COC(=O)C1=CO[C@@H](O[C@@H]2O[C@H](CO)[C@@H](O)[C@H](O)[C@H]2O)C2C1C[C@H](O)[C@@H]2C (some centres not stated)  -1.3%
28. N#CCC[C@H]1CC[C@]2(CCCN(Cc3ccc(Cl)cc3)C2)O1  -1.32%
29. CC(OC(=O)c1cc2ccccc2o1)C(=O)Nc1ccc(N2CCOCC2)cc1 (configuration not stated)  -1.36%
30. Cc1ccc(/C=C/C(=O)O)cc1S(=O)(=O)N1CCC(Cc2ccccc2)CC1  -1.4%
31. O=C(CNC1CCCCC1)NCC1(c2ccccc2)CCCC1  -1.46%
32. Nc1[nH]c(/C=C2/CCCCC2n2[nH]c(=O)n(-c3ccccc3)c2=O)c(Cc2ccccc2)[n+]1Cc1ccccc1 (configuration not stated)  -1.51%
33. CCC(NC(=O)C1C2C=CC3(CN(Cc4ccccc4)C(=O)C13)O2)c1ccccc1 (configuration not stated)  -1.54%
34. N#Cc1ccc(OC[C@@H](O)CN2CCC(C(O)(c3ccccc3)c3ccccc3)CC2)c(F)c1  -1.58%
35. COC(=O)[C@]12C[C@H](CC(=O)NCc3ccccc3)C(=O)N(Cc3ccccc3)C1=C[C@H](COCc1ccccc1)O[C@@H]2C  -1.73%
36. Cc1ccc(-c2nnc(SCC(=O)Nc3ccc(Oc4ccccc4)cc3)n2Cc2ccco2)cc1  -1.75%
37. CCOC(=O)C(=O)N(Cc1ccccc1)c1ccccc1C(=O)Nc1cc(OC)ccc1OC  -1.83%

O=C(c1cnn(-c2ccc(Cl)cc2)c1)c1ccccc1O was tested, and the activation was 1.24% (active).
In the case of Cc1cc(C)nc(NS(=O)(=O)c2ccc(N/C=C\C(=O)c3cccs3)cc2)n1, the activation is reported as 1.14% (active).
For Cc1ccc(NC(=O)c2cc3ccccc3o2)cc1, the activation was 2.98% (active).
NC(=O)CSc1c[nH]c2ccccc12 was tested, and the activation was 1.11% (active).
In the case of COc1ccc(S(=O)(=O)/N=C2\C=C(NS(=O)(=O)c3ccccc3)C(=O)c3ccccc32)cc1, the activation is reported as 1.6% (active).
With COc1ccc(NC(=O)C(c2ccncc2)n2c(=O)c(-c3cc4ccccc4[nH]3)nc3ccccc32)cc1 (configuration not stated) the activation was 1.22% (active).
In the case of O=C(Nc1ccc2c(c1)CCC2)c1ccc(Br)s1, the activation is reported as 1.14% (active).
Cc1ccc(S(=O)(=O)Nc2nc3ccccc3nc2N2CCc3ccccc3C2)cc1 was tested, and the activation was 1.37% (active).
For CCc1ccc2oc(-c3ccc(N)cc3)nc2c1, the activation was 1.77% (active).
COc1ccc(C(=O)Nc2sc(C)c(C)c2CN2CCOCC2)cc1 was tested, and the activation was 1.65% (active).
